# About 70 (0.4%) of roughly 16,000 compounds were called active. Shown is part of a subset that was picked to be rich in actives. Values without a mark were called inactive. No stated cut-off is given here; in the data, active means inhibition above about 75%; inactive means the rest.
# Assay: quenches luminol chemiluminescence in Nox1 counter-screen (AID 1823)
# Settings: HRP/luminol/H2O2 chemiluminescence counterscreen; at 6.7 µM; stronger effect = higher value
row,SMILES,inhibition
1,Cc1cc(C)nc(N/C=C(\C#N)S(=O)(=O)c2ccc(Cl)cc2)n1,2.84%
2,CCOC(=O)c1cc(C)n(-c2cccc([N+](=O)[O-])c2)c1-c1ccccc1,1.22%
3,COC(=O)CCN1CCc2cc(N=Nc3ccc(C(F)(F)F)cc3)ccc21,17.7%
4,O=C(NNc1ccccc1C(F)(F)F)NS(=O)(=O)c1ccc(Cl)cc1,-2.61%
5,O=C(Nc1ccc2c(c1)OCCO2)c1cnccn1,1.1%
6,CC(C)n1c(SCC(=O)c2cccc([N+](=O)[O-])c2)nc2cc(C(F)(F)F)ccc21,2.2%
7,O=C(c1ccc(F)cc1)C1CCN(Cc2cn[nH]c2-c2ccccc2)CC1,0.3%
8,CC(=O)NC12CC3(C)CC(C)(CC(C)(C3)C1)C2,2.16%
9,CCCS(=O)(=O)c1csc(C(=O)OC)c1N/N=C/c1cccs1,1.56%
10,CCOC(=O)NC(=O)/C(=C/NC(C)C)C(=O)OCC,2.4%
11,CCOC(=O)C1=C(C)NC(C)=C(C(=O)OCC)C1c1ccccn1,0.07%
12,Cn1c(=O)c(C#N)cn(-c2ccccc2)c1=O,-4.85%
13,CCOC(=O)c1c[nH]n2c(=O)c3c(nc12)CCC3,0.29%
14,O=C(NNC(=S)Nc1ccccc1Cl)c1ccc(OC(F)(F)F)cc1,2.9%
15,COC(=O)/C=C/c1cn(C2OCC(CO)C2O)c(=O)[nH]c1=O (stereo not given),-0.07%
16,COc1ccc2c(OC(C)=O)coc2c1,-1.52%
17,N#CC(C#N)=CNc1c(F)cccc1Cl,-4.02%
18,Cc1ccc(Oc2c(C)[nH]c(=S)[nH]c2=O)cc1,-0.85%
19,O=c1[nH]cc(Br)c(=O)[nH]1,-0.43%
20,O=C(CSc1ccc(Cl)cc1)NCCSCc1ccco1,-0.61%
21,O=[N+]([O-])c1ccc(C2CC2(Br)Br)cc1 (stereo not given),0.05%
22,N#CCCSc1sc(=S)sc1SCCC#N,3.43%

row,SMILES,inhibition
1,CSc1sc(NC(=O)N2CCOCC2)c(-c2ccc(Cl)cc2)c1C#N,3.63%
2,CCOC(=O)c1cc(CC)sc1NC(=O)c1cccc(C(F)(F)F)c1,-4.21%
3,O=C(Nc1ccc(I)cc1Cl)C(=S)NCc1cccs1,-1.16%
4,CC(C)CCOS(=O)(=O)c1ccc2c(c1)Cc1cc(S(=O)(=O)OCCC(C)C)ccc1-2,-0.63%
5,NS(=O)(=O)c1ccc(Oc2c(Cl)cccc2[N+](=O)[O-])cc1,-4.5%
6,CCSC(=O)NCc1ccccc1,-0.89%
7,O=C(O)C1CC2CC1CCC2O (stereo not given),-5.03%
8,COc1ccc(OC(=O)/C=C/c2sc3ccccc3c2C)cc1,-0.97%
9,Cn1nccc1NC(=O)CC(CC(=O)O)c1ccccc1 (stereo not given),-2.7%
10,Cn1ncc(Br)c1NC(=O)C(C)(C)C,4.37%
11,Cn1cc(C(=O)c2ccc(Cl)cc2)cc1/C=C(\C#N)S(=O)(=O)c1ccc(C(F)(F)F)cn1,2.9%
12,CC(C)CC(F)Cc1cnc(=O)[nH]c1 (stereo not given),-1.51%
13,CCc1ccc(S(=O)(=O)Nc2ccc(C)c(NS(C)(=O)=O)c2)cc1,6.77%
14,Cc1onc(-c2ccccc2Cl)c1NC(=O)N1c2ccc(F)cc2CCC1C (stereo not given),8.92%
15,CSc1nnc(SC)n1CCNC(=O)Nc1cccc(Cl)c1,3.79%
16,c1ccc2c(c1)NC(C1Nc3ccccc3O1)O2 (stereo not given),8.91%
17,O=C(CCSc1nc2ccccc2o1)N1CCc2cc([N+](=O)[O-])ccc21,-3.32%
18,NNC(=O)c1cc(OCC(F)(F)F)nc(OCC(F)(F)F)c1,9.46%
19,O=C(NCc1cccnc1)Nc1cccc(NC(=O)NCc2cccnc2)c1F,1.8%
20,CC(C)c1ccc(N2C(=O)/C(=C\c3ccc(-c4ccc([N+](=O)[O-])cc4)o3)SC2=S)cc1,2.47%
21,CCc1cnc(NS(=O)(=O)c2cc(Cl)sc2Cl)nc1-c1c(F)cccc1F,-0.98%
22,COc1cc(CC/C(C)=N/O)ccc1O,2.62%

row,SMILES,inhibition
1,COC(=O)C(C#N)c1ccc(C(F)(F)F)cc1[N+](=O)[O-] (stereo not given),4.34%
2,Cc1nc(C(F)(F)F)ccc1NC(=O)/C=C\C(=O)O,1.91%
3,COC(=O)c1c(C(=O)OC)c2n(c1C)CCS2,-2.55%
4,CC1(NC(=O)OCc2ccccc2)CC1NC(=O)OCc1ccccc1 (stereo not given),1.98%
5,COC(=O)c1sc(S(C)=O)c(-c2ccon2)c1C (stereo not given),0.42%
6,N#Cc1ccc(-c2csc(COc3ccccc3Cl)n2)cc1,-1.21%
7,CC(C)[C@H]1COC(c2cccc(C3=N[C@@H](C(C)C)CO3)n2)=N1,-2.9%
8,Cc1ccc(S(C)(=O)=NC(=O)NS(=O)(=O)Oc2ccc(Cl)cc2Cl)cc1 (stereo not given),2.88%
9,Cc1nc(-c2ccc(NC(=O)COCC(=O)O)cc2)cs1,21.6%
10,COc1ccc(Cc2nnc(SC)[nH]c2=O)cc1,1.75%
11,CCOC(=O)c1c(NC(=S)NC)sc2c1CCCC2,97.7% (active)
12,CCCCc1c(O)cc(-c2ccccc2)n(Cc2ccccc2)c1=O,7.84%
13,O=C(CSC(=S)N1CCCCC1)c1c(F)cccc1F,26.8%
14,CN(C)/C=C1/C(=O)NN=C1CSc1ccc(Cl)cc1,-3.51%
15,CNC(=O)NNC(=O)Cn1nnc(N2CCCCC2)n1,14.1%
16,CCOC(=O)c1c(-c2ccco2)csc1NC(=O)Nc1ccc(Cl)cc1,3.19%
17,CC(C)(C)c1ccc(NC(=O)c2ccco2)c(NC(=O)C(Cl)(Cl)Cl)c1,-4.94%
18,Oc1c(Cl)c(Cl)c(Cl)c2ccccc12,4.73%
19,Cc1nc(C(F)(F)F)ccc1C(=O)NC1CCCc2ccccc21 (stereo not given),3.59%
20,O=C(NNC(=S)Nc1ccc(S(=O)(=O)N2CCCCC2)cc1)c1ccncc1,12.6%
21,CSc1sc(C(=O)NC2CC2)c(-c2ccc(Cl)cc2)c1C#N,2.76%
